Laboratory results taken from PubChem BioAssay (NCATS).
Inconclusive results are not listed. Active and inactive are the calls of the source. Unless noted, calls follow the shape of the dose curve; as a rule, active = well fitted curve in the direction sought with a large enough effect; inconclusive = small, poorly fitted or top-dose-only effect, or another doubt; inactive = no such curve, though single readings can be large; an effect the other way counts as inactive or inconclusive.

Assays:
[1] = target: Transient receptor potential cation channel subfamily V member 1 (Homo sapiens) (UniProt Q8NER1); assay: HTS Assay for Compounds that Act as Enhancers of the Vanilloid Receptor 1 (AID 488979); also: 0% is about no effect
Transient receptor potential cation channel subfamily V member 1 (Homo sapiens), sequence (Q8NER1 whole entry, looked up): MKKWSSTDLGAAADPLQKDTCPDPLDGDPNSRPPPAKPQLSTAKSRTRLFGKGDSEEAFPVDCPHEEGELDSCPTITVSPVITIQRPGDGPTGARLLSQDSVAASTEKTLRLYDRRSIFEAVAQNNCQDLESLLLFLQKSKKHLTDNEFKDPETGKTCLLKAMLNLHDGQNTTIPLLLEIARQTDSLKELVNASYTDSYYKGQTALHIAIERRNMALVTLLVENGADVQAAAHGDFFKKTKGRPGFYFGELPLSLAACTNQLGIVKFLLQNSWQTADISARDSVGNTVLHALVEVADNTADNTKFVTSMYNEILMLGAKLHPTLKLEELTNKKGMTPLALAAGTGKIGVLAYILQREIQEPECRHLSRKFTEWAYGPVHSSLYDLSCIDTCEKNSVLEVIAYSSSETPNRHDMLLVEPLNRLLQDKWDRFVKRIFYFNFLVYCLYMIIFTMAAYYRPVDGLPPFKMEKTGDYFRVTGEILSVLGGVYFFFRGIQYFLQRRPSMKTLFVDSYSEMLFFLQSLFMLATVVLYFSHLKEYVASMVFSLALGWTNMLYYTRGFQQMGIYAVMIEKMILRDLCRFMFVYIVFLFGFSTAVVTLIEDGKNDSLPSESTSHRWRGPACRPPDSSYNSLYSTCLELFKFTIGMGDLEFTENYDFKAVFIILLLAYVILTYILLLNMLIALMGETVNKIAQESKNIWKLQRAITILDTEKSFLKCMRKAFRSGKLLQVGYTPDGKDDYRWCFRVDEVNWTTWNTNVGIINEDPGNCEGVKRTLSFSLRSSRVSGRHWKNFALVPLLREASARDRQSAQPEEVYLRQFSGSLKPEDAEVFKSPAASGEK
Outline: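 Calcium influx kinetics via Fluo-8 (480/520 nm) in TRPV1-expressing cells, 2000/well cultured overnight at 35.5C. Compound-alone read 3 min (agonist phase), followed by EC20 capsaicin challenge for 2 min (enhancer phase).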

[2] = target: Thyrotropin receptor (Homo sapiens) (UniProt P16473); assay: qHTS Assay for Antagonists of the Thyroid Stimulating Hormone Receptor (AID 488980); also: series mostly up to about 58 µM; 0% is about no effect
Outline: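 TSHR-HEK293 cells; 70 uM RO 20-1724 PDE inhibitor; compound + EC80 TSH (4 nM final); anti-cAMP cryptate antibody/cAMP-d2 in lysis buffer, 30 min RT; HTRF 665/620 nm read.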

[3] = target: D(1A) dopamine receptor (Homo sapiens) (UniProt P21728); assay: HTS Assay for Allosteric Agonists of the Human D1 Dopamine Receptor: Primary Screen for Agonists (AID 488981); also: 0% is about no effect
Outline: (§1)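 Calcium flux in an inducible, force-coupled HEK293 Trex D1 line (overnight at 30 C): agonist mode is the 180 s kinetic read after compound; potentiator mode is the following 180 s read after dopamine at EC20.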

[4] = target: D(1A) dopamine receptor (Homo sapiens) (UniProt P21728); assay: HTS Assay for Allosteric Agonists of the Human D1 Dopamine Receptor: Primary Screen for Potentiators (AID 488982); also: 0% is about no effect
Outline: as §1

[5] = target: D(1A) dopamine receptor (Homo sapiens) (UniProt P21728); assay: HTS Assay for Allosteric Agonists of the Human D1 Dopamine Receptor: Primary Screen for Antagonists (AID 488983);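 also: calcium flux response to an EC80 dopamine challenge measured with no-wash dye; % is scaled to controls: 0 for no effect and ±100 for the full control effect; nearly all actives have a fitted effect of over 65% in size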
Outline: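 Tetracycline-induced HEK293 T-REx cells expressing force-coupled D1 were plated overnight at 30 C, dye-loaded for calcium, and read kinetically. Compounds were pinned in, then an EC80 dopamine challenge followed after 180 s to reveal antagonism.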

[6] = Validation screen for small molecules that induce genotoxicity in human embryonic kidney (HEK293T) cells expressing luciferase-tagged ELG1 (AID 493106); also: 0% is about no effect
Outline: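 HEK293T cells expressing luciferase-tagged ELG1 were exposed to compound or DMSO vehicle for 16 hr at 37 °C, 5% CO2. Genotoxic stress raises ELG1 levels, so increased luciferase signal after ONE-Glo addition and 30 min at room temperature marks hits.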

[7] = target: ATPase family AAA domain-containing protein 5 (Homo sapiens) (UniProt Q96QE3); assay: Validation screen for small molecules that inhibit ELG1-dependent DNA repair in human embryonic kidney (HEK293T) cells expressing luciferase-tagged ELG1 (AID 493107); also: nearly all actives have a fitted effect of over 70% in size; also: potency is read from the fitted curve at half-maximal effect
ATPase family AAA domain-containing protein 5 (Homo sapiens), sequence (Q96QE3 whole entry, looked up, the tested form may be a part): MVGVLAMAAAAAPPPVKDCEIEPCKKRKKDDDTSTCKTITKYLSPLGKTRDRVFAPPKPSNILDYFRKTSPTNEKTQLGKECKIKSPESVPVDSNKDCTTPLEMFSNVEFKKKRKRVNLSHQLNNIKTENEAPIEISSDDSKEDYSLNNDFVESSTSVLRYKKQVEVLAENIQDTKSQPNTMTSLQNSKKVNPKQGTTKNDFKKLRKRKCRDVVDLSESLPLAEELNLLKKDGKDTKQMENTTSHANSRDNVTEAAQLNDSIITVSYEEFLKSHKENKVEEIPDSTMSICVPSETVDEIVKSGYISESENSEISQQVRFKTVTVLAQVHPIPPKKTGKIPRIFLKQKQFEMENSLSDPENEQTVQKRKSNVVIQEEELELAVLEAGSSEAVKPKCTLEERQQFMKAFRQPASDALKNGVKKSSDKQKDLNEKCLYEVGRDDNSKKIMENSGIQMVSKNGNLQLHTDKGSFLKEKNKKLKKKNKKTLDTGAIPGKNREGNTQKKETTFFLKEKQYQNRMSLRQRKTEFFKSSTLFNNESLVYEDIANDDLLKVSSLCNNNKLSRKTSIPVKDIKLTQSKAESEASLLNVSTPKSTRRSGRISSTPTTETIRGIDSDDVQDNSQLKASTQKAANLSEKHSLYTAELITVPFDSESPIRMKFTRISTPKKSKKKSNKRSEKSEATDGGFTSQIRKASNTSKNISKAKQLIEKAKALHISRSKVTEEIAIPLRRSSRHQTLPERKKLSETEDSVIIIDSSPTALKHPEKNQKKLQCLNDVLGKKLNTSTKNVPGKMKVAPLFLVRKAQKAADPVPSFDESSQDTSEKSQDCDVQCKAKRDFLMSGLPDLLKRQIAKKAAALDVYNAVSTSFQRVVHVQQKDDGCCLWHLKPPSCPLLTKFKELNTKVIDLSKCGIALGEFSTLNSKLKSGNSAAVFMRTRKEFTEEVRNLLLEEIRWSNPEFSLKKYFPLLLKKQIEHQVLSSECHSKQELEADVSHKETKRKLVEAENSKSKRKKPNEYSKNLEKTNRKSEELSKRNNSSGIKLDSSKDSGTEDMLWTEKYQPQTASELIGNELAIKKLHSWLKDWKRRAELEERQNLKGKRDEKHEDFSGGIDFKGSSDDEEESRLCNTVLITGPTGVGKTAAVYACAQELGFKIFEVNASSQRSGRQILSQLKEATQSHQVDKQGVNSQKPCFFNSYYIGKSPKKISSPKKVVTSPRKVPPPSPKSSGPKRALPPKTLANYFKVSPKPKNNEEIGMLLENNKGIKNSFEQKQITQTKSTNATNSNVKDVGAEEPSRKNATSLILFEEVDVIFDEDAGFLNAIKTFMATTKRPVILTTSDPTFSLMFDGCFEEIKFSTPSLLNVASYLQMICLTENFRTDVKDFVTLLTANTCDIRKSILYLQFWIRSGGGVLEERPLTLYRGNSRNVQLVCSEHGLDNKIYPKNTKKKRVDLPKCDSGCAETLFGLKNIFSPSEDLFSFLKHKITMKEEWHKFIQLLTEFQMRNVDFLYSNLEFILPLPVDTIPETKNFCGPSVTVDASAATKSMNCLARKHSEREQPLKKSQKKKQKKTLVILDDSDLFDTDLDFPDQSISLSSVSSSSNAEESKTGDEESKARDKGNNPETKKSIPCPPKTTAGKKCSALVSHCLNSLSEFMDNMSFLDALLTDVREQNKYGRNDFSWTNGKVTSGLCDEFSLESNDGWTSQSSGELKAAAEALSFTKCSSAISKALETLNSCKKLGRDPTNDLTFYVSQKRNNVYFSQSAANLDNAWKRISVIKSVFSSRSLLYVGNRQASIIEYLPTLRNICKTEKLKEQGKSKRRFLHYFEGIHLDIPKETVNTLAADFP
Outline: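 HEK293T cells expressing luciferase-tagged ELG1 were co-treated with 5-fluorouridine and compound or DMSO for 16 hr at 37 °C, 5% CO2. Luciferase activity was then read with ONE-Glo after 30 min at room temperature; suppressed signal indicates blocked ELG1 function.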

[8] = target: Thyrotropin-releasing hormone receptor (Homo sapiens) (UniProt P34981); assay: qHTS for Small Molecule Agonists and Allosteric Enhancers of Human TRH Receptor: Validation Screen for Agonists (AID 493127;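 active = calcium activation more than 3 SD above the typical response in the agonist read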;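 also: intracellular calcium rise by fluo-8 fluorescence before TRH EC20 addition; 0% is about no effect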); conditions: TRH receptor agonist cell assay; at 2 µM; stronger effect = higher value
Thyrotropin-releasing hormone receptor (Homo sapiens), sequence (P34981 whole entry, looked up): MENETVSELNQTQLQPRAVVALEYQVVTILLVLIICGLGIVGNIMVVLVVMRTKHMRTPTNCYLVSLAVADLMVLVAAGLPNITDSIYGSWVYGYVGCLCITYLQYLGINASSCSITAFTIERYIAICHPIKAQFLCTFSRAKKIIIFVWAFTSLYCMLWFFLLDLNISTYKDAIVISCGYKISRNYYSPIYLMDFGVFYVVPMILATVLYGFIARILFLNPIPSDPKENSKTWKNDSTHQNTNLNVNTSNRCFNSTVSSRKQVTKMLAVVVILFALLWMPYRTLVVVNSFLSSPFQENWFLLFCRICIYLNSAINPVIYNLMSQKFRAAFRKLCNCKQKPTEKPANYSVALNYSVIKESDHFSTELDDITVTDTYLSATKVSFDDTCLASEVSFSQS
Outline: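 TRHR-expressing cells were plated overnight in serum-containing medium, then loaded with fluo-8 calcium dye at room temperature for 30 min–1.5 h. After a 10 s baseline, compound was pin-transferred and calcium fluorescence (ex 480/em 530) read kinetically for agonist response.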

[9] = Nrf2 qHTS screen for inhibitors: Validation (AID 493153; active = well fitted inhibition curve with a large enough effect in the main read-out, with a control signal flat, not every such curve was filed as active); conditions: Potency: luciferase luminescence; viability change: measured here: cytotoxicity max response
Outline: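 A549 cells carrying an ARE-driven firefly luciferase reporter, in 5% FBS OPTI-MEM, were treated with compounds in concentration-response for 18-24 h at 37°C. Viability was read by CellTiter-Fluor fluorescence, then Nrf2 activity by luciferase luminescence.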

[10] = target: Galactokinase (Homo sapiens) (UniProt P51570); assay: qHTS Validation Assay for Inhibitors of Human Galactokinase (GALK) (AID 493189); also: 0% is about no effect
Galactokinase (Homo sapiens), sequence (P51570 whole entry, looked up): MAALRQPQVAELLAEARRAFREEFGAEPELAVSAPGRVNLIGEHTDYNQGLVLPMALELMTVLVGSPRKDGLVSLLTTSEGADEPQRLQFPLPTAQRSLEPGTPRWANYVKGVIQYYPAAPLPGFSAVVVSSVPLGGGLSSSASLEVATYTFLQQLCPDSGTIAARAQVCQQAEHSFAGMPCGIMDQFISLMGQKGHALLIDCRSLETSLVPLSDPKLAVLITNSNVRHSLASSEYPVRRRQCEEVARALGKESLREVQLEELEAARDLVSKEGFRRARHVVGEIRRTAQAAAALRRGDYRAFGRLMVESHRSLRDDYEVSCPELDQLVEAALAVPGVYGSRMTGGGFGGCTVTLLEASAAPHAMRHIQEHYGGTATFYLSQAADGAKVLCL
Outline: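 Luminescence from leftover ATP (Kinase-Glo Plus, 10 min) served as read-out after a 1 h room-temperature reaction of 5 nM GALK, 100 uM galactose and 35 uM ATP at pH8.0.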

[11] = Validation screen for small molecules that induce DNA re-replication in SW480 colon adenocarcinoma cells (AID 504364); also: 0% is about no effect
Outline: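 SW480 cells seeded at 250 per well were exposed to compound or DMSO for 48 hr at 37 C, 5% CO2, then stained with Hoechst for 40 min. DNA content per nucleus was imaged (405 nm ex, 500-530 nm em).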

[12] = target: Peptidyl-prolyl cis-trans isomerase NIMA-interacting 1 (Homo sapiens) (UniProt Q13526); assay: qHTS Validation Assay to Find Inhibitors of Pin1 (AID 504536; active = well fitted inhibition curve with a large enough effect in the polarisation, with a control signal flat, not every such curve was filed as active; the % refers to the polarisation;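 also: 0% = full Pin1 enzyme wells and -100% = no-enzyme wells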)
Peptidyl-prolyl cis-trans isomerase NIMA-interacting 1 (Homo sapiens), sequence (Q13526 whole entry, looked up): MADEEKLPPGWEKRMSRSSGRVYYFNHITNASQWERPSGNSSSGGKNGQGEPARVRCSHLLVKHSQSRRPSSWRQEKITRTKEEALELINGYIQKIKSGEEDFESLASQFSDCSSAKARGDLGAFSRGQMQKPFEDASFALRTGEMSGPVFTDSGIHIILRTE
Outline: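 Fluorescence polarization competition: compounds (titration) displace HiFluor-488-labeled Pin1-1b peptide from Pin1 (0.3 uM final) in pH 7.5 HEPES buffer with DTT, 10 min at room temperature; %Activity normalized to no-enzyme wells, curves fitted.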

[13] = target: Phosphoglycerate kinase, glycosomal (Trypanosoma brucei brucei) (UniProt P07378); assay: qHTS Validation Assay to Find Inhibitors of Phosphoglycerate Kinase (AID 504547);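 also: control wells lack PGK and mark full inhibition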
Outline: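 Inhibition of the enzyme is judged by a Kinase-Glo Plus luminescent signal following a one-hour incubation at room temperature. Because 1,3-BPG is unstable, it is made in situ by GAPDH at 100nM final; no-PGK wells define the baseline.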

[14] = target: phosphoglycerate mutase (Leishmania major) (UniProt Q4Q090); assay: qHTS Validation Assay to Find Inhibitors of Phosphoglycerate Mutase (AID 504548); conditions: Potency: inhibition qHTS; also: series mostly up to about 58 µM; % is scaled to controls: 0 for no effect and ±100 for the full control effect
phosphoglycerate mutase (Leishmania major), sequence (Q4Q090 1-553): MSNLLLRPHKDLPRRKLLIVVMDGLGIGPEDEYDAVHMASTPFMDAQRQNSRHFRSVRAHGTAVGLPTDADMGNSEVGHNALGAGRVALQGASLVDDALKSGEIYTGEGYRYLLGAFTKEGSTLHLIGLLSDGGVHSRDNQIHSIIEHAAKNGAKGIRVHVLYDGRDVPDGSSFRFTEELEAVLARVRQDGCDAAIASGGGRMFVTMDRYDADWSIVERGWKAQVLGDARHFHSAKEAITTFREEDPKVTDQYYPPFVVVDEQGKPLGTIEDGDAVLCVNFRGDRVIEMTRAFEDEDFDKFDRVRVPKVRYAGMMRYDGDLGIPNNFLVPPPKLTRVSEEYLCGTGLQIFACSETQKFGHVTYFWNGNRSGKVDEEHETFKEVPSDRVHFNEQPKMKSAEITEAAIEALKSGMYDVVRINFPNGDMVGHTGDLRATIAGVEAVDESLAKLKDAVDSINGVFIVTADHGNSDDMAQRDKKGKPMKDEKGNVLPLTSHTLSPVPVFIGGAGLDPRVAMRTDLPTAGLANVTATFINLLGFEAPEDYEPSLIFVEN
Outline: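 Lm PGAM 1.25nM final; 100 mM TEA pH 7.6, 5 mM MgCl2, 0.01% Tween-20; 45 min RT; Kinase-GloPlus, 10 min; end-point luminescence. Enzyme-free wells as negative controls.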

[15] = qHTS for Inhibitors of ATXN expression: Validation of Cytotoxic Assay (AID 588349); also: % is scaled to controls: 0 for no effect and ±100 for the full control effect
Outline: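 HEK293 cells were dosed with titrated compounds for 72 hr at 37 degrees C. Viability was read by CellTiter Glo luminescence, with intracellular ATP as the marker of cell survival.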

[16] = qHTS for Inhibitors of ATXN expression: Validation (AID 588378); also: nearly all actives have a fitted effect of over 75% in size; also: potency is read from the fitted curve at half-maximal effect
Outline: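 Cells: HEK293-ATXN2-FFLuc, phenol-red free DMEM, 2 h attachment. Compound pin-transfer, 24 h, 37 degrees C, 5% CO2. CellTiter-Fluor 30 min, Ex405/Em525; Bright-Glo 5 min, luminescence 2 s exposure.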

[17] = qHTS for Inhibitors of Cell Surface uPA Generation: Validation Assay (AID 493164);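 also: RAW 264.7 macrophage cells exposed to compound for 18 h; 0% is about no effect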
Outline: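 RAW 264.7, 4000 cells/well, o/n plating; cpd 7-pt 1:5 dilution 2.45 nM–38.3 uM final; 18 h, 37 C/5% CO2; ATP-Lite, 5 s luminescence exposure.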

[18] = target: Ubiquitin carboxyl-terminal hydrolase 1 (Homo sapiens) (UniProt O94782); assay: Inhibitors of USP1/UAF1: Pilot qHTS (AID 504865);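 also: rhodamine fluorescence freed from ubiquitin-rhodamine substrate followed over time; top concentration of the series differs between compounds; % is scaled to controls: 0 for no effect and ±100 for the full control effect; nearly all actives have a fitted effect of over 35% in size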
Ubiquitin carboxyl-terminal hydrolase 1 (Homo sapiens), sequence (O94782 whole entry, looked up): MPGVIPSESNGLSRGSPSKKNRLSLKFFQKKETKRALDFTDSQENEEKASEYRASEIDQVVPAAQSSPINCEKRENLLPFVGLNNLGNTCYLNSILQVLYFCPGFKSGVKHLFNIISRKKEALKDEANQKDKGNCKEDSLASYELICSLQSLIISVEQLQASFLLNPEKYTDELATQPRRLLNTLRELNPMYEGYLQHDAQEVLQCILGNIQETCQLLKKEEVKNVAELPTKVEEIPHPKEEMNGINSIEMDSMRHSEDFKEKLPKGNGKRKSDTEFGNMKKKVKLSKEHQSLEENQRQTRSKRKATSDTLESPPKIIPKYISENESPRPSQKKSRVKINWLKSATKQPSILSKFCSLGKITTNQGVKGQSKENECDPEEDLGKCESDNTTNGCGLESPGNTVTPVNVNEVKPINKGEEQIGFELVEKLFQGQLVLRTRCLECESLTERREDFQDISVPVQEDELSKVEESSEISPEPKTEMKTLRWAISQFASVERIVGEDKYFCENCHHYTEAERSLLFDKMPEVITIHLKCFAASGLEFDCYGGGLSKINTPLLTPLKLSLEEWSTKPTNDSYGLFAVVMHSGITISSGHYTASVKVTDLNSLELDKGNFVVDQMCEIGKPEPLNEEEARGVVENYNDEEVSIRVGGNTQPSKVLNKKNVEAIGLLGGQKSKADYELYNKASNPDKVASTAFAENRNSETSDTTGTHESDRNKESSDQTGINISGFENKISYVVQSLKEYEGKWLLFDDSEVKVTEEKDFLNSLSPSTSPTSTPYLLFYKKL
Outline: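 1nM USP1/UAF1 + cpd, 15 min RT; start w/ Ub-Rho 150nM final; kinetic FL 480/540 nm, 6 reads q60 s. Buffer 50mM HEPES pH 7.8, 0.5mM EDTA, 1mM TCEP, 0.01% Tween-20, 0.1 mg/ml BSA.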

NC1(C(=O)O)CCCCC1
-4.89%: viability change [9]
inactive: outcome [1] | outcome [2] | Potency [3] | Potency [4] | Potency [5] | Potency [6] | Potency [7] | activation [8] 0.5% | Potency [9] | Potency [10] | Potency [11] | Potency [12] | Potency [13] | Potency [14] | Potency [15] | Potency [16]

N[C@H]1CONC1=O
inactive: outcome [1] | outcome [2] | Potency [3] | Potency [4] | Potency [5] | Potency [6] | Potency [7] | Potency [9] | outcome [17] | Potency [10] | Potency [11] | Potency [12] | Potency [13] | Potency [14] | Potency [18] | Potency [15] | Potency [16]
1.32%: viability change [9]

c1ccc2nc(C3=NCCN3)ccc2c1
inactive: outcome [1] | outcome [2] | Potency [3] | Potency [4] | Potency [5] | Potency [6] | Potency [7] | activation [8] 0.0625% | Potency [9] | outcome [17] | Potency [11] | Potency [12] | Potency [13] | Potency [14] | Potency [15] | Potency [16]
1.31%: viability change [9]

CC1CNCCN1S(=O)(=O)c1cccc2cnccc12 (stereo not drawn)
inactive: outcome [1] | outcome [2] | Potency [3] | Potency [4] | Potency [5] | Potency [6] | activation [8] 1.25% | outcome [17] | Potency [10] | Potency [11] | Potency [12] | Potency [13] | Potency [14]
active: Potency [7] 8.2 µM | Potency [16] 22.4 µM

O=C(O)c1cc2cc(F)ccc2[nH]1
4.46%: viability change [9]
inactive: outcome [1] | outcome [2] | Potency [3] | Potency [4] | Potency [5] | Potency [6] | Potency [7] | activation [8] -2.56% | Potency [9] | outcome [17] | Potency [10] | Potency [11] | Potency [12] | Potency [14] | Potency [18] | Potency [15] | Potency [16]

CCCCCCN(CCCCCC)C(=O)Cc1c(-c2ccc(F)cc2)[nH]c2ccccc12
inactive: outcome [1] | outcome [2] | Potency [3] | Potency [4] | Potency [5] | Potency [6] | Potency [7] | activation [8] -4% | outcome [17] | Potency [12] | Potency [13] | Potency [14] | Potency [15] | Potency [16]

NC1(C(=O)O)CCc2cc(C(=O)O)ccc21 (stereo not drawn)
-0.824%: viability change [9]
inactive: outcome [1] | outcome [2] | Potency [3] | Potency [4] | Potency [5] | Potency [6] | Potency [7] | activation [8] 1.19% | Potency [9] | outcome [17] | Potency [10] | Potency [11] | Potency [14] | Potency [18] | Potency [15] | Potency [16]

COc1ccc2c(c1)c(CC(=O)O)c(C)n2C(=O)c1ccccc1
inactive: outcome [1] | outcome [2] | Potency [3] | Potency [4] | Potency [5] | Potency [6] | Potency [7] | activation [8] 0.812% | outcome [17] | Potency [10] | Potency [11] | Potency [12] | Potency [13] | Potency [14] | Potency [18] | Potency [15] | Potency [16]
